Experimental data taken from PubChem BioAssay AID504577 (NMMLSC, 2011).
Among all 350,000 compounds or so, about 1,300 (0.37%) were called active. Cut-off read from the data, not from the text of the source: active = response mostly above about 7.3% (no sharp cut-off); inactive = mostly below about 5.4%. The full list was thinned out, with actives kept by preference.

Test: yeast vacuolar ATPase proton transport modulators – pHLuorin cytosolic pH fluorescence, primary screen (AID 504577); note: actives read high
Conditions: S. cerevisiae, at 10 µM, stronger effect = higher value

| Structure (SMILES) | response |
| --- | --- |
| O=C(CNC(=O)c1cc(S(=O)(=O)N2CCOCC2)ccc1N1CCCC1)Nc1ccc(F)c(F)c1 | -1.89% (inactive) |
| CC(C)(C)C(=O)COC(=O)c1cc(S(=O)(=O)N2CCCCC2)ccc1N1CCOCC1 | 5.71% (inactive) |
| CC1=NN(c2ccc(Cl)c(C(=O)O)c2)C(=O)/C1=C/c1ccc(-c2ccccc2[N+](=O)[O-])o1 | 240% (active) |
| COc1ccc(N2C(=O)C(CC(=O)Nc3ccc(F)cc3)N(CCc3cccs3)C2=O)cc1 (stereo unspecified) | -0.54% (inactive) |
| Cc1csc(NC(=O)CSc2nc(=O)cc(N)n2-c2ccc(F)cc2)n1 | 1.91% (inactive) |
| Nc1nc(O)c(CC(=O)O)s1 | 4.17% (inactive) |
| CSc1sc(C)cc1C1C(C#N)=C(N)N(c2cccnc2)C2=C1C(=O)CCC2 (stereo unspecified) | -0.16% (inactive) |
| CC1=NOC(=O)/C1=C\c1ccccc1 | 17.2% (active) |
| O=C(NC1CCN(Cc2ccccc2)CC1)c1cc(Br)c(Br)[nH]1 | 10.4% (active) |
| O=C1CC(c2ccccc2)C(=O)N1c1cccc(O)c1 (stereo unspecified) | -0.89% (inactive) |
| O=C(NC1CCN(Cc2ccccc2)CC1)c1ccc(Oc2cc(Cl)cc(Cl)c2)o1 | 0.98% (inactive) |
| O=C1CC(c2ccccc2)C(=O)N2C(=O)CC(c3ccccc3)C(=O)N12 (stereo unspecified) | -1.7% (inactive) |
| O=C(c1ccc(Cn2cc([N+](=O)[O-])cn2)o1)N1CCCC1 | -2.73% (inactive) |
| COc1ccc(NC(=O)CSc2ncnc3[nH]ncc23)cc1 | 8.67% (inactive) |
| COc1ccc(CC(=O)Nc2c3c(nn2-c2cccc(Cl)c2)CS(=O)C3)cc1 (stereo unspecified) | 5.74% (inactive) |
| Cc1cc(=O)[nH]c(Nc2cccc(Br)c2)n1 | -2.7% (inactive) |
| CN1CCNC(=O)C1CC(=O)NCCC1=CCCCC1 (stereo unspecified) | 1.15% (inactive) |
| O=C(Nc1ccncc1)c1ccccc1[N+](=O)[O-] | 1.22% (inactive) |
| Cc1ccc(C(=O)Nc2nc3ccc(Cl)cc3s2)o1 | 20.1% (active) |
| Cc1c(Cl)cccc1NC(=O)[C@@]1(CC(=O)O)CC(/C=C/c2ccccc2)=NO1 | -1.98% (inactive) |
| O=C(CCn1nnnc1CN1CCOCC1)N1CCC(c2ccccc2Cl)C1 (stereo unspecified) | 3.42% (inactive) |
| O=C(OCCN1C(=O)c2ccccc2C1=O)Oc1ccccc1 | -2.47% (inactive) |
| COc1ccc(OCCn2ccnc2C)cc1 | 1.9% (inactive) |

| Structure (SMILES) | response |
| --- | --- |
| CCOC(=O)C(C)n1cnc2c(nnn2-c2cccc(OC)c2)c1=O (stereo unspecified) | 1.26% (inactive) |
| CCOc1ccc(CCNC(=O)Nc2ccccc2)cc1OCC | -3.89% (inactive) |
| COc1cccc(C(=O)Oc2cc(C)[nH]c(=O)c2[N+](=O)[O-])c1 | 0.78% (inactive) |
| Cc1ccc2nc(-c3ccncc3)cc(C(=O)Nc3ccc(OC(F)F)cc3)c2c1 | 11.1% (active) |
| CC(=O)C1=C(C)NC(=O)NC1c1cc(Br)ccc1OCC#N (stereo unspecified) | 1.72% (inactive) |
| CCCC[C@@H]1CN=C(N)N1CCc1cc(C(F)(F)F)cc(C(F)(F)F)c1 | 14.3% (active) |
| O=C(OCCOc1ccccc1Cl)c1cc(S(=O)(=O)N2CCCCC2)ccc1N1CCOCC1 | -0.35% (inactive) |
| Cc1ccccc1NC(=O)N1CCCC1C(=O)NCc1ccccc1 (stereo unspecified) | -1.65% (inactive) |
| Cc1ccccc1CS(=O)(=O)CC1(O)CCN(C(=O)c2cccc(C(F)(F)F)c2)CC1 | -0.64% (inactive) |
| COc1ccc(Cc2nnc(NC(=O)c3cc(OC)c(OC)c(OC)c3)s2)cc1OC | -0.03% (inactive) |
| O=C(COc1ncnc2c(Cl)cc(Cl)cc12)N1CCN(S(=O)(=O)c2ccccc2)CC1 | 2.02% (inactive) |
| COC(=O)c1ccc(/C=C2/C(=O)Oc3ccccc32)cc1 | -0.46% (inactive) |
| Cc1cc(=O)[nH]c(SCc2ccc(Cl)cc2)n1 | -0.98% (inactive) |
| CC(=O)NNC(=O)c1csc(Cc2c(Cl)sc3ccc(Cl)cc23)n1 | -1.89% (inactive) |
| COC(=O)C(C)n1cnc2c(nnn2-c2ccc(F)cc2)c1=O (stereo unspecified) | 1.53% (inactive) |
| OC(COc1cccc2ccccc12)CN1CCN(c2ccccn2)CC1 (stereo unspecified) | 16.7% (active) |
| CN(CC(=O)NCC(c1ccccc1)N1CCCC1)S(=O)(=O)c1ccc(Cl)cc1 (stereo unspecified) | -3.93% (inactive) |
| COC(=O)c1ccccc1NC(=O)C1CCN(C(=O)N2CCOc3ccccc32)CC1 | 4.95% (inactive) |
| CN(C)CCN=c1cc(-c2ccccc2)oc2ccc(Cl)cc12 | 1.09% (inactive) |
| Brc1cnc(N2CCCC2)nc1N1CCCCC1 | -0.57% (inactive) |
| Cc1ccc(C2=NN(C)c3nc4ccccc4n3C2)cc1 | 0.17% (inactive) |
| Cc1cc(=O)n2nc(N3CCCC3C(=O)NCCCN3CC(C)CC(C)C3)sc2n1 (stereo unspecified) | -2.96% (inactive) |
| COc1cccc(OC)c1C(=O)N1CCN(Cc2ccccc2F)CC1 | 0.6% (inactive) |

| Structure (SMILES) | response |
| --- | --- |
| Cc1ccc2c(cnn2C(=O)CCC(=O)NC2CCCC2)c1 | 16.8% (active) |
| C#CCN(C[C@@H]1[C@@H](OC(=O)NC2CC2)[C@@H](OC(=O)NC2CC2)Cn2c(=O)ccc(=O)n21)S(=O)(=O)c1ccc(C)cc1 | -0.61% (inactive) |
| COc1ccc(OC)c(CNC(=O)CCc2nc(-c3cccs3)no2)c1 | -0.51% (inactive) |
| O=C(C1=C[C@H](c2coc3ccccc3c2=O)C[C@H](OCc2ccc(CO)cc2)O1)N1CCN(Cc2ccccc2)CC1 | 2.61% (inactive) |
| CCN(CC)CC(=O)Nc1nn(-c2ccccc2)nc1C(N)=O | 6.52% (inactive) |
| CN(CC(=O)N1CCN(c2ccccc2)CC1)S(=O)(=O)c1cccs1 | -1.07% (inactive) |
| CCCc1cc(=O)[nH]c(SCc2cc(=O)oc3c(C)c(C)ccc23)n1 | -2.17% (inactive) |
| CCCC[C@@H]1CN=C(N)N1CCc1cccc(F)c1 | 0.99% (inactive) |
| O=C(C1=C[C@H](c2ccc(C(F)(F)F)cc2)C[C@H](OCc2ccc(CO)cc2)O1)N1CCN(Cc2ccccc2)CC1 | 3.16% (inactive) |
| O=C(CNC(=O)c1ccccc1Br)NNC(=O)c1cccs1 | -0.51% (inactive) |
| CCN(CCNC(=O)C1=C(C)C(=O)OC12CCC(C)CC2)c1ccccc1 (stereo unspecified) | 0.79% (inactive) |
| C[C@@H](O)c1nc2ccccc2n1N | 0.82% (inactive) |
| O=C(CC(n1cncn1)C(Cl)(Cl)Cl)c1ccc([N+](=O)[O-])cc1 (stereo unspecified) | 4.51% (inactive) |
| CCN(CC(=O)Nc1c(F)cccc1F)C(=O)c1ccc(-c2ccc(C(C)=O)cc2)o1 | 0.89% (inactive) |
| NC(CSC1(c2ccccc2)c2ccccc2-c2ccccc21)C(=O)O (stereo unspecified) | -2.21% (inactive) |
| COC(=O)c1c(NC(=O)COc2ccc(Cl)cc2Cl)sc2c1CC(C)(C)NC2(C)C | 4.61% (inactive) |
| O=C1Oc2ccccc2C(=O)/C1=C/c1ccccc1O | 15.2% (active) |
| Cc1nnsc1C(=O)N/N=C/c1cccc(C(F)(F)F)c1 | 3.26% (inactive) |
| CC(C)CCN1C(=O)c2ccc(C(=O)Nc3cccc(S(N)(=O)=O)c3)cc2C1=O | 14.3% (active) |
| O=C(Cc1ccccc1)NCC1OCCc2ccccc21 (stereo unspecified) | 2.21% (inactive) |
| Cc1ccnc(SCC(=O)Nc2cccc(S(=O)(=O)N3CCOCC3)c2)n1 | 12.9% (active) |
| COc1ccc(CCN2C(=O)N(c3ccc(OC)cc3)C(=O)C2CC(=O)Nc2ccc(OC)cc2)cc1 (stereo unspecified) | 9.93% (active) |
| O=C(C[C@@H]1C/C=C\CCC(=O)OC[C@@H]2CCCN2C1=O)NCCO | -3.85% (inactive) |

| Structure (SMILES) | response |
| --- | --- |
| COc1ccc(/C=N/NC(=O)Cn2cc(C(F)(F)F)ccc2=O)cc1 | -4.67% (inactive) |
| O=C(CSc1nnc(SCc2ccc(Cl)cc2)s1)N/N=C/c1ccccc1Cl | -0.5% (inactive) |
| CN(c1ccccn1)c1ncnc2[nH]ncc12 | 15.2% (active) |
| Cc1cc(=O)[nH]c(SCC(N)=O)c1C#N | 23.4% (active) |
| Cc1ccc(S(=O)(=O)Nc2ccc3c(c2)C(=O)N([C@H](C)CO)C[C@@H](C)[C@@H](CN(C)C(=O)Nc2cccc4ccccc24)O3)cc1 | -0.92% (inactive) |
| CCOC(=O)CNC(=O)CSc1nc2cccnc2n1CC | 4.49% (inactive) |
| CNC(=O)c1csc(-c2ccccc2)n1 | -0.68% (inactive) |
| COc1ccc(C(CNC(=O)c2ccc(OCc3cscn3)cc2)N2CCCC2)cc1 (stereo unspecified) | 2.42% (inactive) |
| Cc1cc(C(F)(F)F)nn1CC(=O)N1CCCC1 | 6.02% (inactive) |
| COc1ccc(NS(=O)(=O)c2ccc(F)cc2F)cn1 | -2.01% (inactive) |
| Cc1ccc(NC(=O)NC(=O)c2ccccc2)cc1F | -0.67% (inactive) |
| COc1ccc2nc(N3C(=O)C(O)=C(C(=O)c4ccco4)C3c3ccco3)sc2c1 (stereo unspecified) | -1.37% (inactive) |
| CNC(=O)c1csc(Cc2c(Cl)sc3ccc(Cl)cc23)n1 | 12.4% (active) |
| O=C(CSc1nnc2ccc(-c3ccncc3)nn12)N1CCCCC1 | 2.79% (inactive) |
| O=C1c2ccccc2C(=O)N1CCCCCCN1C(=O)c2ccccc2C1=O | 9.59% (active) |
| O=C(COC(=O)CCCNC(=O)c1ccc(Cl)cc1)Nc1cc(Cl)ccc1Cl | -2.06% (inactive) |
| C#CCOc1ccccc1/C=C1/C(=O)ON=C1C | 3.98% (inactive) |
| CC1=C/C(=N\OS(=O)(=O)c2ccccc2)C=CC1=O | 32.8% (active) |
| COc1ccccc1CNC(=O)COc1ccc(C)nc1[N+](=O)[O-] | -0.89% (inactive) |
| CCc1ccc(CNC(=O)CCc2nc(-c3cccs3)no2)cc1 | 10.8% (active) |
| Cc1cccc(C(=O)Nc2ccc3c(c2)C(=O)N(CC(C)C)C3=O)c1 | -0.72% (inactive) |
| O=C1OCC2=C1C(c1ccccc1)CC(=O)N2c1cccc(F)c1 (stereo unspecified) | 18.5% (active) |
